# Calls of active or inactive are those of the source. The rule behind the calls is not given here.
# Test system: HIV-1 nucleocapsid protein NCp7 (binding to TG oligonucleotide)
# Experiment: HIV Nucleocapsid (AID 346);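 note: potency is for inhibitors that block NC binding and lower polarization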
# Conditions: HIV-1 NC / fluorescein-TGTGTGTG probe, fluorescence polarization
# In short: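 10 nM TG4xF probe with 100 nM nucleocapsid protein in high-salt Hepes pH 7.5 (250mM NaCl) containing 1uM ZnCl2 and reducing agents. Compound inhibition of binding was read as fluorescein polarization after 1 hr at room temperature.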
# Potency is the fitted concentration of half-maximal effect.
row,Compound,Potency
1,COc1ccc(-n2c(=O)c(CCc3ccccc3)nc3cncnc32)cc1,> 20 µM (inactive)
2,CN(C)c1ncc2nc(-c3cccs3)c(=O)n(C3CC3)c2n1,0.297 µM (active)
3,O=C(c1ccco1)N1CCC2(CCCN(c3cccc(-c4ccccc4)c3)C2)CC1,> 20 µM (inactive)
4,CCNc1ncc2nc(-c3cccs3)c(=O)n(CCC#N)c2n1,6.37 µM (active)
5,Cn1c(=O)c(-c2ccc(Cl)cc2)nc2cncnc21,> 20 µM (inactive)
6,COc1ccc(Oc2ncc3nc(C)c(=O)n(Cc4ccc(F)cc4)c3n2)cc1,> 20 µM (inactive)
7,CN(C)c1ncc2nc(-c3cc(F)cc(F)c3)c(=O)n(Cc3ccc(F)cc3)c2n1,> 20 µM (inactive)
8,N#Cc1ccc(CN2CCCC3(CCNCC3)C2)cc1,> 20 µM (inactive)
9,FC(F)(F)c1ccccc1-c1ccc2ncnc(NC3CC3)c2c1,> 20 µM (inactive)
10,O=C(Oc1ccccc1)N1CCC[C@@]2(CCN(c3ccncc3)C2)C1,> 20 µM (inactive)
11,O=C(c1ccncc1)N1CCC[C@@]2(CCN(c3ncccn3)C2)C1,> 20 µM (inactive)
12,COCCn1c(=O)c(-c2cc(F)cc(F)c2)nc2cnc(N3CCNCC3)nc21,> 20 µM (inactive)
13,N#Cc1cccc(NC(=O)N2CC[C@@]3(CCCN(S(=O)(=O)c4ccccc4)C3)C2)c1,> 20 µM (inactive)
14,COCCn1c(=O)c(C)nc2cnc(Oc3cccc(Cl)c3)nc21,> 4 µM (inactive)
15,COc1cccc(Cn2c(=O)c(C)nc3cnc(N4CCN(C)CC4)nc32)c1,> 20 µM (inactive)
16,CCNc1ncc2nc(-c3cn(C)c4ccccc34)c(=O)n(C)c2n1,> 20 µM (inactive)
17,COCCNc1ccnc(-c2c(C)noc2C)n1,> 20 µM (inactive)
18,O=C(c1ccco1)N1CCC2(CC1)CCN(c1ccncc1)CC2,> 20 µM (inactive)
19,c1cncc(CNc2nc(-c3ccoc3)nc3ccccc23)c1,> 20 µM (inactive)
20,Cc1cnc(CNc2ncnc3ccc(-c4ccc5c(c4)OCO5)cc23)cn1,> 20 µM (inactive)

row,Compound,Potency
1,COc1ccc(NC(=O)N2CCCC3(CCN(S(C)(=O)=O)CC3)C2)cc1,> 20 µM (inactive)
2,COc1cccc(Cn2c(=O)c(-c3cccc(C#N)c3)nc3cnc(N4CCN(C)CC4)nc32)c1,> 20 µM (inactive)
3,CC(=O)N1CCC2(CCCN(Cc3ccc(C#N)cc3)C2)CC1,> 20 µM (inactive)
4,COc1ccccc1CNc1ncnc2ccc(-c3ccccc3C#N)cc12,> 20 µM (inactive)
5,CC(=O)NCCNc1ncncc1-c1ccccc1CN(C)C,> 20 µM (inactive)
6,COCCNc1ncnc2ccc(-c3cccc(NS(C)(=O)=O)c3)cc12,> 20 µM (inactive)
7,COCCn1c(=O)c(-c2ccc(OC)cc2)nc2cnc(N3CCNCC3)nc21,> 20 µM (inactive)
8,O=C(c1ccco1)N1CCC2(CCCN(c3ccccn3)C2)CC1,> 20 µM (inactive)
9,COc1ccc(C(=O)N2CCC[C@@]3(CCN(c4ccccc4)C3)C2)cc1,> 20 µM (inactive)
10,CCNc1ncc2nc(C)c(=O)n(Cc3ccc(F)cc3)c2n1,> 20 µM (inactive)
11,COc1ccc2[nH]cc(CCNc3nc(-c4cccnc4)nc4ccccc34)c2c1,> 20 µM (inactive)
12,COc1ccccc1CN1CCCC2(CCN(S(C)(=O)=O)CC2)C1,> 20 µM (inactive)
13,FC(F)(F)c1ccccc1-c1cncnc1NCc1cccs1,> 20 µM (inactive)
14,COCCn1c(=O)c(C)nc2cnc(N(C)C)nc21,> 20 µM (inactive)
15,O=C(c1cnccn1)N1CCC[C@@]2(CCN(Cc3nccs3)C2)C1,> 20 µM (inactive)
16,c1ccc2c(NC3CCNCC3)nc(-c3ccoc3)nc2c1,> 20 µM (inactive)
17,COc1ccccc1CNc1ccnc(-c2c(C)noc2C)n1,> 20 µM (inactive)
18,c1cncc(-c2ccc3ncnc(N4CCNCC4)c3c2)c1,> 20 µM (inactive)
19,COc1cccc(-c2ccc3ncnc(NC4CC4)c3c2)c1,> 20 µM (inactive)
20,O=c1cnc2cnc(N3CCNCC3)nc2n1CCc1ccccc1,> 20 µM (inactive)
